Test results reported in PubChem BioAssay (NCI).
This is part of a sample that, as a whole, favours compounds with a hit. Of some 83,000 tested, about 20% had one in any assay.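 A percent growth of 40 corresponds to 60% growth inhibition; 0 means no net growth; -100 means all cells died. Active threshold: below 10.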 Unmarked numbers belong to inactive results. Activity calls are given as the source filed them.

How the values were obtained:
Assay in all cases: NCI-60 one-dose screen, 48 h (100 = growth as untreated, 0 = no growth, -100 = all killed)
Details in all cases: 10 µM unless noted
[1] = tested on: HCT-15 colon
[2] = tested on: HT29 colon
[3] = tested on: SNB-75 CNS
[4] = tested on: U251 CNS
[5] = tested on: PC-3 prostate
[6] = tested on: SK-MEL-5 melanoma
[7] = tested on: UACC-62 melanoma
[8] = tested on: LOX IMVI melanoma
[9] = tested on: SK-MEL-28 melanoma

O=C1NC(=S)NC(=O)C1=Cc1cn(Cc2ccccn2)c2ccccc12
growth [1]: 42.9%
growth [2]: 72.2%
growth [3]: 52.8%
growth [4]: 31.5%
growth [5]: 47.5%
growth [6]: 73.6%
growth [7]: 70.5%
growth [8]: 27.1%
growth [9]: 73.4%

CN(C)C(C(N)=O)c1ccc(Cl)cc1 (stereo unspecified)
growth [1]: 108%
growth [2]: 104%
growth [3]: 93.6%
growth [4]: 93.4%
growth [5]: 95.1%
growth [6]: 101%
growth [7]: 90.8%
growth [8]: 95.7%
growth [9]: 101%

Fc1ccc(C2CC(c3cccc(Nc4ccncc4)c3)=NN2c2cc(Cl)cc(Cl)c2)cc1 (stereo unspecified)
growth [1]: -42.3% (active)
growth [2]: -21.5% (active)
growth [3]: 72.2%
growth [4]: -29.5% (active)
growth [5]: 26%
growth [6]: 84.7%
growth [7]: 98.7%
growth [8]: -83% (active)
growth [9]: 20.2%

COc1cc2ncnc(Nc3ccc(C(=O)/C=C/c4ccc(C(F)(F)F)cc4F)cc3)c2cc1OC
growth [1]: 104%
growth [2]: 98.8%
growth [3]: 87.7%
growth [4]: 85.4%
growth [5]: 83%
growth [6]: 104%
growth [7]: 100%
growth [8]: 92%
growth [9]: 109%

C=C(C)[C@@H]1CC[C@]2(C(=O)O)CC[C@]3(C)[C@H](CC[C@@H]4[C@@]5(C)C[C@@H](CC#Cc6ccc(Br)cc6)C(=O)C(C)(C)[C@@H]5CC[C@]43C)[C@@H]12
growth [1]: 65.6%
growth [2]: 30.7%
growth [3]: 70.9%
growth [4]: 3.58% (active)
growth [5]: 28.7%
growth [7]: -29% (active)
growth [8]: 52%
growth [9]: -35.5% (active)

COc1ccc(-c2cnnc3c(-c4cccc(C(F)(F)F)c4)cnn23)cc1
growth [1]: 68.3%
growth [2]: 63.6%
growth [3]: -26.9% (active)
growth [4]: 17.5%
growth [5]: 63.2%
growth [6]: 5.82% (active)
growth [7]: 62.6%
growth [8]: 75.4%
growth [9]: 56.1%

COc1cccc(/C=C2\COc3ccc(-c4ccccc4)cc3C2=O)c1
growth [1]: -36.9% (active)
growth [2]: 12.9%
growth [3]: 10.9%
growth [4]: -56.1% (active)
growth [5]: 19.4%
growth [6]: 24%
growth [7]: 38%
growth [8]: -85.5% (active)
growth [9]: -36.5% (active)

COc1ccc(C(=O)c2cc3c(N)c(C(=O)Nc4cccc(Cl)c4)sc3nc2C)cc1
growth [1]: 21%
growth [2]: -3.3% (active)
growth [3]: -10.1% (active)
growth [4]: 23%
growth [5]: 27.9%
growth [6]: 9.91% (active)
growth [7]: 39.3%
growth [8]: 48.2%
growth [9]: 65.7%

COc1cc(NCC(O)CN(CC(C)C)C2CCCC2)c2ncccc2c1 (stereo unspecified)
growth [1]: 84.2%
growth [2]: 78.3%
growth [3]: 103%
growth [4]: 79.9%
growth [5]: 68.8%
growth [6]: 93.1%
growth [7]: 98.9%
growth [8]: 82.7%
growth [9]: 103%

CN1CCN(Cc2ccc(NC(=O)c3cncc(C#Cc4cnccc4C(F)(F)F)c3)cc2C(F)(F)F)CC1
growth [1]: 70.2%
growth [2]: 23.5%
growth [3]: 89%
growth [4]: 78.4%
growth [5]: 80.4%
growth [6]: 75.1%
growth [7]: 89.9%
growth [8]: 20.9%
growth [9]: 56.6%

COc1ccc(Cn2nc3c(c2-c2cc(OC)c(OC)c(OC)c2)-c2oncc2CC3)cc1
growth [1]: 73.2%
growth [2]: 90.4%
growth [3]: 62.6%
growth [4]: 94.4%
growth [5]: 80.6%
growth [6]: 70.9%
growth [7]: 86.1%
growth [8]: 80.9%
growth [9]: 91.1%

CC(=O)N1N=C(c2cccc(Nc3ccncc3)c2)CC1c1ccc2c(c1)OCO2 (stereo unspecified)
growth [1]: 81.2%
growth [2]: 32.7%
growth [3]: 80.2%
growth [4]: 82.8%
growth [5]: 79%
growth [7]: 91.9%
growth [8]: 81.7%
growth [9]: 93.8%

COc1ccc(C2=C(c3ccccc3)c3ccc(OC(C)=O)cc3OC2(C)C)cc1
growth [1]: 80.4%
growth [2]: 105%
growth [3]: 118%
growth [4]: 95.7%
growth [5]: 72.4%
growth [6]: 93.1%
growth [7]: 83.5%
growth [8]: 71.4%
growth [9]: 100%

Cc1c([N+](=O)[O-])cc(C(C)(C)C)cc1[N+](=O)[O-]
growth [1]: 105%
growth [2]: 87.2%
growth [3]: 89.4%
growth [4]: 95.4%
growth [6]: 99.7%
growth [7]: 103%
growth [8]: 97.2%
growth [9]: 99.2%

CCOC(=O)c1c(O)cc(-c2ccccc2)cc1-c1sc(N(C)Cc2ccccc2)nc1Cl
growth [1]: 101%
growth [2]: 110%
growth [3]: 89.9%
growth [4]: 98%
growth [7]: 92.6%
growth [8]: 97%
growth [9]: 101%

C=C1C(=O)O[C@H]2[C@H]1CC/C(COC(=O)/C=C/c1c[nH]c3ccccc13)=C\CC[C@@]1(C)O[C@@H]21
growth [1]: -64.6% (active)
growth [2]: -83.6% (active)
growth [3]: -53.7% (active)
growth [4]: -98.1% (active)
growth [5]: -73.4% (active)
growth [6]: -98.4% (active)
growth [7]: -71.9% (active)
growth [8]: -97.3% (active)
growth [9]: -54% (active)

Cn1c(COC(=O)NCCc2ccccn2)nc2c(N3CCOCC3)nc(Cl)nc21
growth [1]: -42.2% (active)
growth [2]: 0.156% (active)
growth [3]: 14.5%
growth [4]: 9.11% (active)
growth [5]: 18.4%
growth [6]: 3.6% (active)
growth [7]: 11.1%
growth [8]: -83.7% (active)
growth [9]: -90.8% (active)

CCOC(=O)c1cnc2c(cnn2CC)c1NN=C(C)C
growth [1]: 86%
growth [2]: 84.7%
growth [3]: 69%
growth [4]: 90.4%
growth [5]: 98.4%
growth [6]: 90.4%
growth [7]: 79.3%
growth [8]: 90.7%
growth [9]: 113%

Clc1ccc(N2N=C(c3cccc(Nc4ccncc4)c3)CC2c2ccc3c(c2)OCO3)cc1 (stereo unspecified)
growth [1]: -21.1% (active)
growth [2]: 3.63% (active)
growth [3]: 55.9%
growth [4]: 5.93% (active)
growth [5]: 31.3%
growth [6]: 30.9%
growth [7]: 90.8%
growth [8]: -74.4% (active)
growth [9]: -12.5% (active)

O=S(=O)(c1cccc(NC2=Nc3cccc4cccc2c34)c1)N1CCCC1
growth [1]: 60.4%
growth [2]: 67.4%
growth [3]: 73.3%
growth [5]: 52.4%
growth [6]: 44.7%
growth [7]: 51.7%
growth [8]: 66.7%
growth [9]: 81.4%

COC(=O)Nc1nc2ccc(C(=O)c3cccc(I)c3)cc2[nH]1
growth [1]: 11.8%
growth [2]: 2.12% (active)
growth [3]: -15.3% (active)
growth [4]: 13.6%
growth [5]: 20.9%
growth [7]: 24.8%
growth [8]: 16.6%
growth [9]: 49.4%

O=C(Nc1ccc(Nc2ncccn2)cc1)NC1C=c2ccccc2=CC1 (stereo unspecified)
growth [1]: 102%
growth [2]: 103%
growth [3]: 91.8%
growth [4]: 99%
growth [6]: 99.7%
growth [7]: 92.9%
growth [8]: 108%
growth [9]: 107%

COC(=O)C(c1ccccc1)C(CC(=O)c1ccccc1)c1ccccc1 (stereo unspecified)
growth [1]: 97.1%
growth [2]: 79.1%
growth [3]: 83.2%
growth [4]: 92.2%
growth [5]: 62.3%
growth [6]: 82.1%
growth [7]: 88.7%
growth [8]: 82.7%
growth [9]: 91.8%

CC(N)C(=O)NNc1n[nH]c(=S)n1N (stereo unspecified)
growth [1]: 93.9%
growth [2]: 109%
growth [3]: 92.8%
growth [4]: 103%
growth [5]: 99.6%
growth [6]: 97.5%
growth [7]: 102%
growth [8]: 98.5%
growth [9]: 102%

CCCCCCCCCCCCCCCCCCOc1ccccc1N
growth [1]: 85.6%
growth [2]: 92.5%
growth [3]: 82.8%
growth [4]: 50.3%
growth [5]: 21.3%
growth [6]: 98.2%
growth [7]: 88.5%
growth [8]: 38.6%
growth [9]: 96.9%

CCCCCCCCCCCCCCCC(=O)OC[C@@]1(O)C[C@@]23CC[C@@H]4C(C)(C)[C@H](O)CC[C@@]4(C)[C@@H]2CC[C@H]1C3
growth [1]: 107%
growth [2]: 104%
growth [3]: 99.6%
growth [4]: 107%
growth [5]: 100%
growth [6]: 102%
growth [7]: 100%
growth [8]: 103%
growth [9]: 110%
